Measurements taken from ChEMBL document CHEMBL1961873, “Compounds: GSK PKIS; Assays: Nanosyn kinase panel” (2012).

What was measured:
[1] = tested on: Proto-oncogene tyrosine-protein kinase receptor Ret (Homo sapiens), P07949 [Y791F]; conditions: at 1 µM
[2] = target: Macrophage-stimulating protein receptor (Homo sapiens) (UniProt Q04912); conditions: at 0.1 µM
[3] = target: Macrophage-stimulating protein receptor (Homo sapiens) (UniProt Q04912); conditions: at 1 µM
[4] = target: Proto-oncogene tyrosine-protein kinase ROS (Homo sapiens) (UniProt P08922); conditions: at 0.1 µM
[5] = target: Proto-oncogene tyrosine-protein kinase ROS (Homo sapiens) (UniProt P08922); conditions: at 1 µM
[6] = target: Proto-oncogene tyrosine-protein kinase Src (Homo sapiens) (UniProt P12931); conditions: at 0.1 µM
Proto-oncogene tyrosine-protein kinase Src (Homo sapiens), sequence (P12931 2-536 limits assumed): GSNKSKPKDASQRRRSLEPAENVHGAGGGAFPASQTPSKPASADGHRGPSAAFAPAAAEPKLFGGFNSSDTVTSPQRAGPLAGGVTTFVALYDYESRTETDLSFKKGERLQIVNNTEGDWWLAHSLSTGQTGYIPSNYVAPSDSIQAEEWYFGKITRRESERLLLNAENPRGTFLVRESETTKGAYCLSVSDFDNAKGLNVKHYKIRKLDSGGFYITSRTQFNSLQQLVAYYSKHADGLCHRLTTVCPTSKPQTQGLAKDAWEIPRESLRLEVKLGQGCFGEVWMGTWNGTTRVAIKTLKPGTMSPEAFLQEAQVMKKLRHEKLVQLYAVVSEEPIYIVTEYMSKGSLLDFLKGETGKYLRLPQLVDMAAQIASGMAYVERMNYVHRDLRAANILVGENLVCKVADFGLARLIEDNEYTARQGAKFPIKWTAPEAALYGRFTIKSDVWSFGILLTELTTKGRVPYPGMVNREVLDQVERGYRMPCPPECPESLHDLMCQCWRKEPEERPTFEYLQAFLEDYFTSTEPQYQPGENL

[7] = target: Proto-oncogene tyrosine-protein kinase Src (Homo sapiens) (UniProt P12931); conditions: at 1 µM
[8] = target: Tyrosine-protein kinase Srms (Homo sapiens) (UniProt Q9H3Y6); conditions: at 0.1 µM
Tyrosine-protein kinase Srms (Homo sapiens), sequence (Q9H3Y6 whole entry): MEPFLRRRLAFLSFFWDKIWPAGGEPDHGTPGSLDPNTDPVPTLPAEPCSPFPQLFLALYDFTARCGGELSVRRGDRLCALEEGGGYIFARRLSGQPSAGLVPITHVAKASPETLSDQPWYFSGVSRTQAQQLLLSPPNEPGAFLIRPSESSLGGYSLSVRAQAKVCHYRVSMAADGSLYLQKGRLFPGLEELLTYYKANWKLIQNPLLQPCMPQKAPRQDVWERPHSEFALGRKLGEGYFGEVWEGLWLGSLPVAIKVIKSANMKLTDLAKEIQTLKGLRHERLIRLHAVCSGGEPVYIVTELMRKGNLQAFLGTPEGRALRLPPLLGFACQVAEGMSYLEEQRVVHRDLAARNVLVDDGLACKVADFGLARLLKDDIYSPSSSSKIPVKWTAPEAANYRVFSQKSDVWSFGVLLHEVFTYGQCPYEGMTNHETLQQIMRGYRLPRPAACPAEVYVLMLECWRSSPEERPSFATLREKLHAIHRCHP

[9] = target: Tyrosine-protein kinase Srms (Homo sapiens) (UniProt Q9H3Y6); conditions: at 1 µM
[10] = target: Tyrosine-protein kinase SYK (Homo sapiens) (UniProt P43405); conditions: at 0.1 µM
[11] = target: Tyrosine-protein kinase SYK (Homo sapiens) (UniProt P43405); conditions: at 1 µM
[12] = target: T1, Tyrosine-protein kinase Tec (Homo sapiens) (UniProt P42680); conditions: at 0.1 µM
T1 sequence (whole entry): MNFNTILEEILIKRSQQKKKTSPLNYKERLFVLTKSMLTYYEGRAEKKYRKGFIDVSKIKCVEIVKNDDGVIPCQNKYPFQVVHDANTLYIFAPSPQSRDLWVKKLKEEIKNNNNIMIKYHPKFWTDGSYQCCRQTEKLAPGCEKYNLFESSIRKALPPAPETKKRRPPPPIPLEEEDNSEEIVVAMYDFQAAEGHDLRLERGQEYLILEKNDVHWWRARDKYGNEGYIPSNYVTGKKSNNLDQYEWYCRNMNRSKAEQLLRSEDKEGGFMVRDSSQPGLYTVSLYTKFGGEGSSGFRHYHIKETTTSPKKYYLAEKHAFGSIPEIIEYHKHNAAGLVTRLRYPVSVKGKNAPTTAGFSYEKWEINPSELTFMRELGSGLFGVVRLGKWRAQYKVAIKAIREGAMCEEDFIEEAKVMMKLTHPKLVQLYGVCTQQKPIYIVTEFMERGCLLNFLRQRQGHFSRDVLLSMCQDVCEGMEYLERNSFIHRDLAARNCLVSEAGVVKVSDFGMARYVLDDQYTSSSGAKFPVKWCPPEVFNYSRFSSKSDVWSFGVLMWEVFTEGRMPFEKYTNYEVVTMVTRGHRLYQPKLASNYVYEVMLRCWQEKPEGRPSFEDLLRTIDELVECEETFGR

[13] = target: T1, Tyrosine-protein kinase Tec (Homo sapiens); conditions: at 1 µM
[14] = target: Angiopoietin-1 receptor (Homo sapiens) (UniProt Q02763); conditions: at 0.1 µM
Angiopoietin-1 receptor (Homo sapiens), sequence (Q02763 whole entry): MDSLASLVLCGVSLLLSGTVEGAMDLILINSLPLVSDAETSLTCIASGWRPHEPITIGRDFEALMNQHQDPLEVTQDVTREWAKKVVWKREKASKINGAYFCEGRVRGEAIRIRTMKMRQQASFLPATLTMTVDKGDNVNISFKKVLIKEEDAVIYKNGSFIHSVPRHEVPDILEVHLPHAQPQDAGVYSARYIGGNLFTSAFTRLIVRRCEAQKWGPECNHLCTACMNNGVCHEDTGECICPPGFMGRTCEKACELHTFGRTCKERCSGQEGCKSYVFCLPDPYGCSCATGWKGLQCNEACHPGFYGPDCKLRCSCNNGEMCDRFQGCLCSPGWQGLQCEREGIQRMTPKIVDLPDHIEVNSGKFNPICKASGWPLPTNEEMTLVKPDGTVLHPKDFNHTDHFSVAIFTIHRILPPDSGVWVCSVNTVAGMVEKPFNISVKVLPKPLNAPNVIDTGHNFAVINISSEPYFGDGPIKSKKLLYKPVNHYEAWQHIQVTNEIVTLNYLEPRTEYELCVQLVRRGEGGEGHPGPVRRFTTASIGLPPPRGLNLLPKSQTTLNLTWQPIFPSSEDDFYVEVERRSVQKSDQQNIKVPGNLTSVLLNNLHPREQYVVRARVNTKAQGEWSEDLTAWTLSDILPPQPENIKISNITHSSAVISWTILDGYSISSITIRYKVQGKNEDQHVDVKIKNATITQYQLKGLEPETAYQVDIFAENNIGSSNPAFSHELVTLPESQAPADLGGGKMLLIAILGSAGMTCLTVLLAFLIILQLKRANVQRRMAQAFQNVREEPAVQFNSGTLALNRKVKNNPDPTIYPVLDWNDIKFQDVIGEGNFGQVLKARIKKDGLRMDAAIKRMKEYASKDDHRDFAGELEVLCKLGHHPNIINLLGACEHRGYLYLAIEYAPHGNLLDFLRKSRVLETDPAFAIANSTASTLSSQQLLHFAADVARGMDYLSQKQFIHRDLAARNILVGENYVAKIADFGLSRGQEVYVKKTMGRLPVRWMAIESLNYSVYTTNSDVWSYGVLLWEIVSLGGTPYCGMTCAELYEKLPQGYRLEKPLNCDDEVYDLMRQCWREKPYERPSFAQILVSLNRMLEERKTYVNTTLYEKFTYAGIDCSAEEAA

[15] = target: Angiopoietin-1 receptor (Homo sapiens) (UniProt Q02763); conditions: at 1 µM
[16] = target: T2, Non-receptor tyrosine-protein kinase TNK1 (Homo sapiens) (UniProt Q13470); conditions: at 0.1 µM
T2 sequence (whole entry): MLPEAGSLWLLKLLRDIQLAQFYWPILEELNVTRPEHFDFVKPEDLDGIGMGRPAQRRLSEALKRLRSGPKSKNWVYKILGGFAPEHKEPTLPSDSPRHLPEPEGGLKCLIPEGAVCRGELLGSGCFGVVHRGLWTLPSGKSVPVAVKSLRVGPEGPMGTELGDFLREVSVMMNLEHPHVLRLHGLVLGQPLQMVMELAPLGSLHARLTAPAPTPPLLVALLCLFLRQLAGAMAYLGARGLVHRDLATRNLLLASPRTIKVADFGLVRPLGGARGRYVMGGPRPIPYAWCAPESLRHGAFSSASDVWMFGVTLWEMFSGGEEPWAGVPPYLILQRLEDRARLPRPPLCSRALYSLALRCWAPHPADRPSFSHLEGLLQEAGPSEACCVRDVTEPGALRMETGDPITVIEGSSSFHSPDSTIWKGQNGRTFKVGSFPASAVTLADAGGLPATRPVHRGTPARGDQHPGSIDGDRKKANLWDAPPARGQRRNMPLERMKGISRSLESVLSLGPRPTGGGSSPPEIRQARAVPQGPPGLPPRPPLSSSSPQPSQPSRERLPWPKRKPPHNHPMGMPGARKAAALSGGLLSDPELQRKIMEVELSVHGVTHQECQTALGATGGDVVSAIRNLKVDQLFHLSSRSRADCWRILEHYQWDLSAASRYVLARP

[17] = target: T2, Non-receptor tyrosine-protein kinase TNK1 (Homo sapiens); conditions: at 1 µM
[18] = target: Activated CDC42 kinase 1 (Homo sapiens) (UniProt Q07912); conditions: at 0.1 µM
Activated CDC42 kinase 1 (Homo sapiens), sequence (Q07912 whole entry, looked up): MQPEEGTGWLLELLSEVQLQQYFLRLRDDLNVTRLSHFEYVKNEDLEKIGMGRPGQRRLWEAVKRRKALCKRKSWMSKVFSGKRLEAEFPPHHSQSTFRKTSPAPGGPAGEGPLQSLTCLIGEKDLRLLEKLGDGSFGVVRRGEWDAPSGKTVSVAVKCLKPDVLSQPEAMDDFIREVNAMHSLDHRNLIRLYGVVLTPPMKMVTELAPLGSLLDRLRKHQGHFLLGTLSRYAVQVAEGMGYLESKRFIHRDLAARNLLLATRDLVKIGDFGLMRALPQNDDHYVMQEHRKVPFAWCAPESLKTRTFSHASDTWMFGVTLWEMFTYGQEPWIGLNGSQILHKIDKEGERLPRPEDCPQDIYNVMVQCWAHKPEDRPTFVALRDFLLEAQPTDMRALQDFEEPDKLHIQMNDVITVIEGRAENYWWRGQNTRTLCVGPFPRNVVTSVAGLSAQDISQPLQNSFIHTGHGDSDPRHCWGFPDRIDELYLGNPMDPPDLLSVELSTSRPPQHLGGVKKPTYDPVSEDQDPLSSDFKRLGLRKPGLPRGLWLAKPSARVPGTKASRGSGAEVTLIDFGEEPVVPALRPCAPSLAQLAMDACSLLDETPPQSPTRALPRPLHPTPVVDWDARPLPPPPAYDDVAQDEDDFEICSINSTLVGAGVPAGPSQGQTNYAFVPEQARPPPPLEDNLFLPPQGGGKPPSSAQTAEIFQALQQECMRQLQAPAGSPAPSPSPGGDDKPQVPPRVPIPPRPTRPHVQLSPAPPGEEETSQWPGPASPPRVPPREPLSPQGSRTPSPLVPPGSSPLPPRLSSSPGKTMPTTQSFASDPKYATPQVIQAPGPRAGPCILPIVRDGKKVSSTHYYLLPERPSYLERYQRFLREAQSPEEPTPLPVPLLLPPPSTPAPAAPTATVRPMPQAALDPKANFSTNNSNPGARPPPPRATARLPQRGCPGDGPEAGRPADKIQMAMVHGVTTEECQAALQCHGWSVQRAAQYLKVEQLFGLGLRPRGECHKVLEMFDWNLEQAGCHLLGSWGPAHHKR

[19] = target: Activated CDC42 kinase 1 (Homo sapiens) (UniProt Q07912); conditions: at 1 µM
[20] = target: High affinity nerve growth factor receptor (Homo sapiens) (UniProt P04629); conditions: at 0.1 µM;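 also: each value is a mean of replicate percent inhibition readings against TRKA kinase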
High affinity nerve growth factor receptor (Homo sapiens), sequence (P04629 33-796 limits assumed): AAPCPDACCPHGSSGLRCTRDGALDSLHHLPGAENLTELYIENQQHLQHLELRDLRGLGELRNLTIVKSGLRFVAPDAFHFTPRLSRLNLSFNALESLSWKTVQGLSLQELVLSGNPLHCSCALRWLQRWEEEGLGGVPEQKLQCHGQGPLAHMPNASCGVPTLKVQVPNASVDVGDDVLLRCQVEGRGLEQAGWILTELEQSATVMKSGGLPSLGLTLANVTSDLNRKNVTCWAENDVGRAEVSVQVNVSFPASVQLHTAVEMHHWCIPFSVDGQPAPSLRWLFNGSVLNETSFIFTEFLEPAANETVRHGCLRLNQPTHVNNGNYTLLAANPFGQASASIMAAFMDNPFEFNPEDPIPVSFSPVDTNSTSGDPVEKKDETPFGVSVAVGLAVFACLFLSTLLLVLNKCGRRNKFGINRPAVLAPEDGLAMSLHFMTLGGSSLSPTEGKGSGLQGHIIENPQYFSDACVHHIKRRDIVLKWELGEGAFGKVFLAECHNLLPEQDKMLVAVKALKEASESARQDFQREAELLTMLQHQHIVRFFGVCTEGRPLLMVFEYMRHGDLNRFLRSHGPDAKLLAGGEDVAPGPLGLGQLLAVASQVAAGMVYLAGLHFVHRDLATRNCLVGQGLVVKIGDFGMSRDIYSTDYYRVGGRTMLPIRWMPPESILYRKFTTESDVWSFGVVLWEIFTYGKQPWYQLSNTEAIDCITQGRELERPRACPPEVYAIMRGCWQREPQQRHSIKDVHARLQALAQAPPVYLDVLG

Proto-oncogene tyrosine-protein kinase receptor Ret (Homo sapiens), P07949 [Y791F], sequence (P07949 whole entry Y791F): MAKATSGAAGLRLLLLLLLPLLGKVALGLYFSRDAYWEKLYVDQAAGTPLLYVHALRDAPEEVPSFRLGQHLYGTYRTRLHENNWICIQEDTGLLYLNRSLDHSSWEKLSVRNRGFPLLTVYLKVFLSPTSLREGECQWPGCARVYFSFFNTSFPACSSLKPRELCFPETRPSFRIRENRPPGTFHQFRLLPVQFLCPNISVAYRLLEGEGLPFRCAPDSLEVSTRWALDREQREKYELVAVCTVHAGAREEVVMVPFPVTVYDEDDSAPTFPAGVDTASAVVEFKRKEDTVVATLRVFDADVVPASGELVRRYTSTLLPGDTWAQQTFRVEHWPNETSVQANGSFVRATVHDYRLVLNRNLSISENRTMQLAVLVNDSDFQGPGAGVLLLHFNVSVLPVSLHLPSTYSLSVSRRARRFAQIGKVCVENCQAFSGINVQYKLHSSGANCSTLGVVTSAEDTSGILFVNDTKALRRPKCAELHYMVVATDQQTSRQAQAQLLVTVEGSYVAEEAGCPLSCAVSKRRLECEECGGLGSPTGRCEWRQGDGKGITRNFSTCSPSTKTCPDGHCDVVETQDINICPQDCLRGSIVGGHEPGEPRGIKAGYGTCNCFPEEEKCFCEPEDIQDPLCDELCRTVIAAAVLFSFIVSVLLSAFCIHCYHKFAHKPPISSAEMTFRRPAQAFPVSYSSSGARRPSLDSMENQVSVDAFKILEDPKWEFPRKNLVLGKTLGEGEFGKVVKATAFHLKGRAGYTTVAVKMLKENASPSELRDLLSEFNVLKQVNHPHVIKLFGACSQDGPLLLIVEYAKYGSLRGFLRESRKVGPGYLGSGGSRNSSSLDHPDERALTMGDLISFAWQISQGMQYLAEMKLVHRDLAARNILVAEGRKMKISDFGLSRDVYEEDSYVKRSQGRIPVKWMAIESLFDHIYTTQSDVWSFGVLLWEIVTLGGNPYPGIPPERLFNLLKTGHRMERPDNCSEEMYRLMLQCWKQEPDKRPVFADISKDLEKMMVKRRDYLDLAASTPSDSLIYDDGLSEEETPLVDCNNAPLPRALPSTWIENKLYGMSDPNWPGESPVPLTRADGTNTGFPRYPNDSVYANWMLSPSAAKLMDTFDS

O=C1Nc2ccc(I)cc2C1=Cc1cc(Br)c(O)c(Br)c1
inhibition [1]: 5.79%
inhibition [2]: 8.18%
inhibition [3]: 13.2%
inhibition [4]: 6.23%
inhibition [5]: 8.1%
inhibition [6]: 8.18%
inhibition [7]: 14.2%
inhibition [8]: 2.19%
inhibition [9]: 27.2%
inhibition [10]: 1.97%
inhibition [11]: 1.56%
inhibition [12]: 7.04%
inhibition [13]: 3.72%
inhibition [14]: 4.71%
inhibition [15]: 5.55%
inhibition [16]: 22.7%
inhibition [17]: 84.5%
inhibition [18]: 0.67%
inhibition [19]: 3.22%
inhibition [20]: 2.97%

Fc1ccc(-c2c(-c3ccncc3)nc3n2CCS3)cc1
inhibition [1]: 7.69%
inhibition [2]: 7.82%
inhibition [3]: 5.85%
inhibition [4]: 2.1%
inhibition [5]: 8.26%
inhibition [6]: -3.16%
inhibition [7]: 9.68%
inhibition [9]: 0.79%
inhibition [10]: 0.99%
inhibition [11]: 1.49%
inhibition [12]: -1.67%
inhibition [13]: -0.75%
inhibition [14]: 2.27%
inhibition [15]: 4.78%
inhibition [16]: 0.74%
inhibition [17]: 2.59%
inhibition [18]: 0.57%
inhibition [19]: 1.01%
inhibition [20]: 3.03%

CCC(=O)Nc1ccc(C)c(-c2ccc(C(=O)NCC3CC3)cc2)c1
inhibition [1]: 6.48%
inhibition [2]: 9.18%
inhibition [3]: 7.8%
inhibition [5]: 3.11%
inhibition [6]: 6.28%
inhibition [7]: 6.57%
inhibition [8]: -0.92%
inhibition [9]: -1.83%
inhibition [10]: 3.61%
inhibition [11]: 0.67%
inhibition [12]: 3.13%
inhibition [13]: 2.28%
inhibition [14]: 4.73%
inhibition [15]: 6.22%
inhibition [16]: -0.12%
inhibition [17]: 6.35%
inhibition [18]: 0.66%
inhibition [19]: 1.34%
inhibition [20]: 2%

CCc1cccc(CC)c1/C=C/c1cncc(C(=O)NC)c1
inhibition [1]: 2.43%
inhibition [2]: -0.25%
inhibition [3]: 6%
inhibition [4]: 2.24%
inhibition [5]: 4.93%
inhibition [6]: 2.97%
inhibition [7]: 10.2%
inhibition [8]: 0.35%
inhibition [9]: -0.17%
inhibition [10]: -3.77%
inhibition [11]: -0.49%
inhibition [12]: 4.18%
inhibition [13]: 7.25%
inhibition [14]: 1.3%
inhibition [15]: 3.17%
inhibition [16]: 5.96%
inhibition [17]: 10.2%
inhibition [18]: 1.3%
inhibition [19]: 2.37%
inhibition [20]: 1.94%

O=C(Nc1n[nH]c2cc(-c3ccccc3)ccc12)C1CC1
inhibition [1]: 10.6%
inhibition [2]: 3.18%
inhibition [3]: 5.31%
inhibition [4]: 6.26%
inhibition [5]: 7.64%
inhibition [6]: 0.33%
inhibition [7]: 10.7%
inhibition [8]: -0.84%
inhibition [9]: 3.11%
inhibition [10]: -3.33%
inhibition [11]: 1.22%
inhibition [12]: 7.27%
inhibition [13]: 16.4%
inhibition [14]: 1.86%
inhibition [15]: 3.48%
inhibition [16]: 3.15%
inhibition [17]: 7.79%
inhibition [18]: 0.74%
inhibition [19]: 3.97%
inhibition [20]: 2.59%

COc1cc2ncn(-c3cc(OCCc4ccccc4)c(C(N)=O)s3)c2cc1OC
inhibition [1]: 21.3%
inhibition [2]: -1.46%
inhibition [3]: 6.81%
inhibition [4]: 3.89%
inhibition [5]: 6.98%
inhibition [6]: 1.6%
inhibition [7]: 12.9%
inhibition [8]: -2.94%
inhibition [9]: -2.68%
inhibition [10]: -2.02%
inhibition [11]: -0.89%
inhibition [12]: 2.52%
inhibition [13]: 4.4%
inhibition [14]: 3.5%
inhibition [15]: 14.9%
inhibition [16]: 2.85%
inhibition [17]: 13.5%
inhibition [18]: 0.78%
inhibition [19]: 2.21%
inhibition [20]: 1.42%

CN(c1ccc(NC(=O)Nc2c(Cl)cccc2Cl)cc1)c1ccnc(Nc2cccc(CS(C)(=O)=O)c2)n1
inhibition [1]: 64.8%
inhibition [2]: 68.8%
inhibition [3]: 82.1%
inhibition [4]: 14.8%
inhibition [5]: 33.5%
inhibition [6]: 40.7%
inhibition [7]: 65.4%
inhibition [8]: 2.98%
inhibition [9]: 3.99%
inhibition [10]: 2.77%
inhibition [11]: -9.25%
inhibition [12]: 10.1%
inhibition [13]: 21.4%
inhibition [14]: 64.2%
inhibition [15]: 72.1%
inhibition [16]: 59.8%
inhibition [17]: 84.1%
inhibition [18]: 1.13%
inhibition [19]: 4.21%
inhibition [20]: 49.7%

COc1ccc(-c2ccc3c(NC(=O)C4CC4)n[nH]c3n2)cc1
inhibition [1]: 9.16%
inhibition [2]: 6.88%
inhibition [3]: 2.2%
inhibition [4]: 2.06%
inhibition [5]: 3.33%
inhibition [6]: 7.63%
inhibition [7]: 4.36%
inhibition [8]: -2.79%
inhibition [9]: 2.08%
inhibition [10]: 0.08%
inhibition [11]: -2.02%
inhibition [12]: 0.87%
inhibition [13]: 2.47%
inhibition [14]: 2.75%
inhibition [15]: 5.88%
inhibition [16]: 1.34%
inhibition [17]: 12%
inhibition [18]: 0.32%
inhibition [19]: 1.42%
inhibition [20]: -0.67%
